# Bioassay records (PubChem BioAssay)
# uPA surface inh – qHTS for Inhibitors of Cell Surface uPA Generation. 0.31% of 330,000 active. Potency, µM (highest dose often 38.3 µM), for the others: at the highest dose activity change, negative = inhibition, most hits filed as inhibitors. cell surface uPA generation assay, qHTS; active = well fitted inhibition curve with a large enough effect; inconclusive = small, poorly fitted or top-dose-only effect; inactive = no such curve, though single readings can be large or run the other way; tested in mouse RAW 264.7 cells; also: potency is read from the fitted curve at half-maximal effect; % is scaled to controls: 0 for no effect and ±100 for the full control effect; nearly all actives have a fitted effect of over 55% in size
# TDP1 block – qHTS Assay for Inhibitors of Tyrosyl-DNA Phosphodiesterase (TDP1) | Tyrosyl-DNA phosphodiesterase 1 (Homo sapiens), Q9NUW8 | recombinant TDP1, AlphaScreen DNA substrate cleavage | Potency, µM (highest dose often 130 µM), inactives show top-dose activity change, negative = inhibition, most hits filed as inhibitors | 0.28% of 350,000 active; also: potency is read from the fitted curve at half-maximal effect; % is scaled to controls: 0 for no effect and ±100 for the full control effect; nearly all actives have a fitted effect of over 40% in size
# Target sequence (Q9NUW8 whole entry, looked up): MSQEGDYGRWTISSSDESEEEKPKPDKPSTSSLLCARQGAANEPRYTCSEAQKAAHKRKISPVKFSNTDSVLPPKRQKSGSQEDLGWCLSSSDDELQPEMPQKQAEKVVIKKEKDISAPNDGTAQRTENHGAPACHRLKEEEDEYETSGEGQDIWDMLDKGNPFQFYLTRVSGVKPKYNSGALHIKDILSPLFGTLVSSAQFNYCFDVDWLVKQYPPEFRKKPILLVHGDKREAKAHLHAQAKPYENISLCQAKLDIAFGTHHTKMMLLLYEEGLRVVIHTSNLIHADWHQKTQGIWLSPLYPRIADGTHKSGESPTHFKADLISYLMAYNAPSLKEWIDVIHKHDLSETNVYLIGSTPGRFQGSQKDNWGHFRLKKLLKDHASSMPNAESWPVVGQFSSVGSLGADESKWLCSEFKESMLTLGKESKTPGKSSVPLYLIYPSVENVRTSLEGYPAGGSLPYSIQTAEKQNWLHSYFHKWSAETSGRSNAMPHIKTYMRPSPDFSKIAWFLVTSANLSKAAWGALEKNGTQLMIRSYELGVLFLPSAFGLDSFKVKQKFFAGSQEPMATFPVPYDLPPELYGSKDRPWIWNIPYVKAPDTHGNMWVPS
#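 Compounds were preincubated with Tdp1 (1 nM final) for 15 min at room temperature before substrate (15 nM final) started a 5 min reaction; beads (10 ug/ml final) were then added for 10 min before AlphaScreen detection.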
# TDP1 cell noCPT – qHTS for Inhibitors of human tyrosyl-DNA phosphodiesterase 1 (TDP1): qHTS in cells in absence of CPT. DT40 Tdp1-/- hTDP1 cells, no CPT, ATP luminescence, 48 h. Potency, µM (top dose mostly 46.2 µM), without a hit: top-dose activity change, negative = growth inhibition, most hits filed as inhibitors. 15% of 420,000 active. AID 686978, 2013; also: potency is read from the fitted curve at half-maximal effect; % is scaled to controls: 0 for no effect and ±100 for the full control effect; nearly all actives have a fitted effect of over 55% in size
#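 Chicken DT40 Tdp1-/- cells complemented with human TDP1, screened without camptothecin (DMSO vehicle only), 400 cells/well. Compounds pin-transferred, cells incubated at 37 °C for at least 48 hr. Growth read as ATP-dependent luminescence (CellTiter-Glo, 30 min at RT).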
# DT40 TDP1 CPT – qHTS for Inhibitors of human tyrosyl-DNA phosphodiesterase 1 (TDP1): qHTS in cells in presence of CPT | Potency, µM (highest dose often 46.2 µM), for inactives: at the highest dose activity change, negative = growth inhibition, hits mostly inhibitors | chicken DT40 Tdp1-/-;hTDP1 cells + 20 nM CPT, ATP luminescence, 48 h | 12% of 420,000 active; also: potency is read from the fitted curve at half-maximal effect; % is scaled to controls: 0 for no effect and ±100 for the full control effect; nearly all actives have a fitted effect of over 55% in size
#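 Cell growth measured by CellTiter-Glo luminescence after a minimum 48 h, 37 C compound exposure with 20 nM CPT in Tdp1-knockout DT40 cells stably expressing hTDP1, seeded 400/well; qHTS titration format.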
# miR-21 reporter – qHTS Assay for Modulators of miRNAs and/orActivators of miR-21. AID 2288, 2010. 340,000 tested, under 10 active. HeLa miR-21 FLuc reporter, luciferase, 48 h. Potency, µM (highest dose often 38.3 µM), inactives show top-dose activity change, positive = activation, hits mostly activators;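 also: % of control where 0% means no effect; miR-21 action dims this reporter so a rising signal means less miR-21 action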
#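 Using DMEM plus 10% FBS, HeLa miR-21-FLuc cells are incubated with test compounds (final up to about 40uM) for 48 hours; firefly luciferase signal is then imaged following reagent-mediated lysis.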
# Active calls of the source: *; u = inconclusive; x = no result given; [ ] = remark or other dose. Only some compounds are listed: those with a hit (about 16% of all), similar ones and a draw of the others. Unless noted, calls follow the shape of the dose curve; as a rule, active = well fitted curve in the direction sought with a large enough effect; inconclusive = small, poorly fitted or top-dose-only effect, or another doubt; inactive = no such curve, though single readings can be large; an effect the other way counts as inactive or inconclusive.
SMILES,uPA surface inh,TDP1 block,TDP1 cell noCPT,DT40 TDP1 CPT,miR-21 reporter
CCOC(=O)c1ccc(NC(=O)c2nn(C)c3c2COc2ccccc2-3)cc1,x,14%,-5%,u,-10%
CCOc1ccc2[nH]c3c(NCCN(C)C)ncnc3c2c1,x,x,x,x,-22%
CN(C)S(=O)(=O)n1cc(/C=C(\NC(=O)c2ccccc2Cl)C(=O)NCCCn2ccnc2)c2ccccc21,-4%,2%,29µM*,18µM*,19%
CCOC(=O)N1CCN(S(=O)(=O)c2ccc(C(=O)N(CCN(C)C)c3nc4c(C)cccc4s3)cc2)CC1,5%,9%,-1%,-8%,-5%
O=C(Nc1nc2nc(-c3ccccc3)cc(-c3ccccc3)n2n1)c1ccco1,-10%,8%,23µM*,23µM*,3%
O=C(COc1ccc(F)cc1)NCC1(N2CCOCC2)CCCCC1,3%,2%,3%,u,x
OCCC1CN(Cc2ccccc2O)CCN1CCc1ccccc1 (stereo not drawn),x,6%,-14%,25%,-4%
CCSc1nnc2c(n1)OC(c1sccc1C)N(C(C)=O)c1ccccc1-2 (stereo not drawn),x,x,13µM*,u,1%
COc1ccccc1N1CCN(C(=O)c2ccc(Nc3nc4ccccc4n4nnnc34)cc2)CC1,x,8%,u,9.2µM*,16%
O=C(O)Cc1sc(Nc2cccc3ccccc23)nc1-c1ccc(Cl)cc1,8%,x,-4%,3%,-12%
Cc1ccccc1OC(C)c1nc(-c2ccccc2)no1 (stereo not drawn),1%,-6%,-4%,6%,-17%
CCc1c(O)nc(SCC(=O)Nc2c(C)cccc2C)n(-c2ccc(F)cc2)c1=O,x,x,2%,2%,x
CC1CCCN(C(=O)c2ccc(-c3ccccc3Cl)o2)C1 (stereo not drawn),5%,0%[0.505 µM],u,12µM*,x
COc1ccc(CC(=O)NCc2ccc3c(c2)cc(C)n3C)cc1OC,12%,3%,15µM*,-27%,-3%
Cc1cccc(NC(=O)C2(c3ccccc3)CC2(Cl)Cl)c1 (stereo not drawn),1%,1%,-24%,7%,11%
Cc1ccccc1-n1ncc2c([N+](=O)[O-])cc([N+](=O)[O-])cc21,-8%,10%,21µM*,26µM*,12%
COc1ccc(-c2cc(C(=O)N(C)Cc3ccccc3F)c3ccccc3n2)cc1OC,-16%,4%,18µM*,u,0%
Cc1ccccc1Nc1c(-c2ccccc2)nc2cccc(C)n12,x,0%,3.2µM*,u,4%
CCn1nc(NS(=O)(=O)c2ccccc2)c2cc3cccc(C)c3nc21,x,0%,0%,u,-5%
COc1ccc(CCNC(=O)Cn2nnc(C(=O)Nc3cc(C)ccc3C)c2N)cc1OC,-3%,1%,-30%,u,10%
O=C(Nc1ccc2oc(-c3cccc4c(Br)cccc34)nc2c1)c1ccc(F)cc1,x,3%[12.3 µM],10µM*,u,-3%
CC(C)=C[C@@H]1C[C@H](C)[C@H]2CC[C@H](C)c3c(O)c(O)c(C)c1c32,-6%,9%,u,21µM*,x
COc1cccc(-c2cc(C(=O)N3CC4(C)CC3CC(C)(C)C4)no2)c1 (stereo not drawn),22%,0%,21µM*,u,18%
COc1cc(CNCCO)cc(Cl)c1OCc1ccccc1Cl,1%,1%,u,u,-9%
COc1cccc(/C=N/n2c(COc3ccccc3)n[nH]c2=S)c1OC,6%,x,-27%,-7%,-16%
SMILES,uPA surface inh,TDP1 block,TDP1 cell noCPT,DT40 TDP1 CPT,miR-21 reporter
O=C(NNC(=S)NC(=O)c1cccs1)c1ccc(NC(=O)c2ccccc2)cc1,-3%,10%,u,26µM*,10%
CCOCCN(C(=O)c1ccccc1Cl)c1ccccc1,-5%,7%,u,4%,3%
Cc1cccc(C(=O)Nc2c(C#N)c(C)c(C)n2Cc2ccccc2)c1,5%,6%,16µM*,u,-2%
CC1(C)Cc2nc(N)c(=O)sc2C1,-4%,4%,10%,3%,0%
COc1ccc(CCNC(=O)c2ccc(CS(=O)(=O)c3ccc(Cl)cc3)o2)cc1OC,x,3%,16µM*,23µM*,25%
COc1ccc(CCNC(=O)c2ccc(N(C)S(=O)(=O)c3ccc(C)cc3)cc2)cc1OC,-6%,2%,21µM*,21µM*,8%
O=C(COc1ccc(Cl)cc1)NNC(=O)c1ccccn1,-1%,9%,u,u,11%
CCCCN(C(=O)c1cccc(S(=O)(=O)N2CCN(Cc3ccccc3)CC2)c1)c1ccccc1,6%,-17%,16µM*,u,-4%
O=C(CCc1nc2cccnc2n1Cc1cccs1)Nc1cccc(Cl)c1,x,1%,u,16µM*,8%
CCOC(=O)C1CCCN(C(=O)c2cc(Nc3ccc(OC)cc3OC)nc3ccccc23)C1 (stereo not drawn),-1%,10%,21µM*,16µM*,7%
O=[N+]([O-])c1ccccc1Nc1ccccc1,x,8%,-16%,-8%,0%
COc1cccc(C(=O)OCCN2CCOCC2)c1,-4%,-8%,-7%,-13%,1%
CCCC(=O)Nc1cc(C(=O)O)ccc1S(=O)(=O)c1ccc(Cl)cc1,11%,-8%,6%,24%,-6%
Cc1ccccc1C(=O)Nc1cccc(-c2nc3cccnc3s2)c1,x,6%,18µM*,u,1%
COc1cccc(CN(C)C(=O)c2ccc(NC(=O)CC3SC(N4CCCCC4)=NC3=O)cc2)c1OC (stereo not drawn),-7%,x,-4%,-9%,x
c1ccc(-c2cccc(-c3ccccc3)n2)cc1,-24%,x,-10%,u,-31%
Cc1ccc2cc(CCNC(=O)c3ccc(S(=O)(=O)N4CCOCC4)cc3)c(=O)[nH]c2c1,-9%,4%,-28%,u,-5%
COc1cc2c(c(OC)c1OC)-c1c(cc3c(c1OC)OCO3)C[C@@H](C)[C@](C)(O)C2,x,x,u,9%,x
Cc1cnc2ccc(I)cc2c1/C=C/c1ccc(N(C)C)cc1,x,x,4.5µM*,u,x
O=C(NC(Cc1ccccc1)C(=O)O)/C(=C/c1ccc(Br)cc1)NC(=O)c1ccc(Br)o1 (stereo not drawn),0%,5%,17%,-4%,0%
CCN(CC(=O)Nc1ccccc1OC)C(=O)CSCc1c(C)noc1C,-13%,1%,2%,7%,-4%
CCCc1c(-c2cccc(Cl)c2)ncn1CCc1ccccc1OC,x,x,16µM*,u,x
O=C(NN=C(c1ccccc1)c1ccccn1)c1ccccc1,-2%,3%,0.92µM*,1µM*,x
